# Test results as given in PubChem BioAssay (NCATS).
# Records with an inconclusive call do not appear. Entries that show only a call come without a potency. Active and inactive are the calls of the source. Unless noted, calls follow the shape of the dose curve; as a rule, active = well fitted curve in the direction sought with a large enough effect; inconclusive = small, poorly fitted or top-dose-only effect, or another doubt; inactive = no such curve, though single readings can be large; an effect the other way counts as inactive or inconclusive. Square brackets hold non-standard residues; d marks the D form. Peptide text beside a SMILES is read from it. pGlu = O=C1CC[C@@H](C(=O)O)N1
# Legend:
# [1] = molecular target: Glutathione peroxidase 1 (Homo sapiens) (UniProt P07203); assay: Primary qHTS Assay for Inhibitors of Recombinant Selenoprotein Glutathione Peroxidase 1 (GPX1) (AID 1845191); also: nearly all actives have a fitted effect of over 65% in size; also: potency is read from the fitted curve at half-maximal effect
# Summary of the method: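 NADPH consumption tracked by fluorescence at 340/450 nm between t=0 and t=15 min, room temperature. Final mix: 10 nM GPX1, 100 nM glutathione reductase, 1 mM GSH, 0.5 mM NADPH, 0.5 mM cumene hydroperoxide, 0.01% BSA; 30 min compound–enzyme preincubation.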
# [2] = molecular target: Phospholipid hydroperoxide glutathione peroxidase GPX4 (Homo sapiens) (UniProt P36969); assay: Primary qHTS Assay for Inhibitors of Recombinant Selenoprotein Glutathione Peroxidase 4 (GPX4) (AID 1845192); also: nearly all actives have a fitted effect of over 65% in size
# Summary of the method: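 NADPH consumption followed by fluorescence at 340/450 nm, t=0 and after 15 min at room temperature. Reaction started with cumene hydroperoxide (0.5 mM final) after 30 min compound–GPX4 preincubation; final 200 nM GPX4, 100 nM GR, 1 mM GSH, 0.5 mM NADPH.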
# [3] = Cell Viability - N2a (AID 540); conditions: N2a mouse neuroblastoma cell viability; activity change, negative = cytotoxicity: at 92.2 µM (top of the series);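 also: cells exposed to compound for 40 h at 37 °C; nearly all actives have a fitted effect of over 45% in size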
# Summary of the method: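 N2a mouse neuroblastoma, 1500 cells/well, 5 hr settle; compound 40 hr, 37 °C; CellTiter-Glo 20 min RT; luminescence; Hill-fit AC50.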
# [4] = Cell Viability - SH-SY5Y (AID 544);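 also: cells exposed to compound for 40 hours; nearly all actives have a fitted effect of over 55% in size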
# Summary of the method: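 SH-SY5Y, 1500 cells/well, 5 hr pre-incubation 37 °C; cpd 40 hr 37 °C; CellTiter-Glo 20 min RT; luminescence (ATP) read. qHTS concentration-response, Hill fit → AC50. Tamoxifen, doxorubicin as positive controls.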
# [5] = Cell Viability - Renal Proximal Tubule (AID 545); conditions: renal proximal tubule cells viability, primary cells of rat origin; at 91.7 µM (top of the series);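 also: cells exposed to compound for 40 hours; nearly all actives have a fitted effect of over 40% in size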
# Summary of the method: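 Viability taken as intracellular ATP (CellTiter-Glo luminescence) after 40 hr, 37 °C compound treatment of primary proximal tubule cells from rat kidney, 1000 cells/well; Hill-equation fits of qHTS concentration-response data gave AC50.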
# [6] = Cell Viability - Mesenchymal (AID 546); conditions: mesenchymal cells viability, qHTS; activity change, negative = cytotoxicity: at 91.7 µM (top of the series);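 also: cells exposed to compound for 40 hours before reading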
# Summary of the method: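 CellTiter-Glo luminescence (intracellular ATP, 20 min room temperature) after 40 hr compound exposure at 37 °C of 1000 glomerulus-derived human kidney mesenchymal cells/well; AC50 values obtained by fitting qHTS concentration-response data to the Hill equation.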
# [7] = Cellular Toxicity (caspase-3) HepG2 (AID 654);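 also: cells exposed to compound for 16 hours before reading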
# Summary of the method: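 Luminescent Caspase-Glo 3/7 readout after 16 hr compound exposure of human hepatocellular carcinoma HepG2 cells at 37 °C; qHTS concentration-response, normalized DMSO = 0%, 100 uM tamoxifen = 100%; AC50 by standard Hill equation.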
# [8] = Cellular Toxicity (caspase-3) HUV-EC-C (AID 656)
# Summary of the method: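 Luminescent Caspase-Glo 3/7 readout after 16 h, 37 °C compound exposure of HUV-EC-C endothelial cells, 1000 per well, complete medium. AC50 derived by Hill fitting, with DMSO as baseline and 100 uM tamoxifen as full activation.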
# [9] = Cellular Toxicity (caspase-3) BJ (AID 658);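 also: cells exposed to compound for 16 hours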
# Summary of the method: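 Caspase-Glo 3/7 luminescence, read 1 hr after reagent at room temperature, in normal BJ fibroblasts exposed 16 hours at 37 °C. AC50 values from Hill-equation concentration-response, scaled between DMSO basal and 10 uM staurosporine as 100%.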
# [10] = Cellular Toxicity (caspase-3) MRC-5 (AID 659)
# Summary of the method: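 Luminescent Caspase-Glo 3/7 read-out (1 h, room temperature) after a 16 h, 37 °C compound exposure of MRC-5 lung fibroblasts at 1500 cells/well. Concentration-response AC50 from Hill equation; 0% DMSO, 100% 10 uM staurosporine.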
# [11] = Cellular Toxicity (caspase-3) Mesangial (AID 660);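 also: combined caspase 3 and 7 activity read by Caspase-Glo luminescence; cells exposed to compound for 16 h before the caspase read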
# Summary of the method: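 Luminescent Caspase-Glo 3/7 readout (aminoluciferin substrate cleavage, 20 min RT) after 16 h compound exposure at 37 °C of normal human mesangial cells. Signal increase normalized between DMSO basal and 100 uM tamoxifen; Hill-equation AC50.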
# [12] = Cellular Toxicity (caspase-3) Hek293 (AID 664);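 also: cells exposed to compound for 16 h at 37 °C before readout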
# Summary of the method: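 Luminescent Caspase-Glo 3/7 readout (aminoluciferin release) in HEK293 cells after 16 h compound treatment, 37 °C. Normalization: DMSO = basal, 100 uM tamoxifen = 100% stimulation. Concentration-response fitted with standard Hill equation for AC50.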
# [13] = Cellular Toxicity (caspase-3) N2a (AID 665);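 also: compound exposure lasted 16 h at 37 °C before readout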
# Summary of the method: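 Luminescent Caspase-Glo 3/7 readout in N2a mouse neuroblastoma cells after 16 h compound exposure at 37 °C. Signal scaled to DMSO (basal) and 10 uM staurosporine (100%). Concentration-response fitted with Hill equation for AC50.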
# [14] = qHTS Assay for Identification of Small Molecule Inducers of Hypoxia Response (AID 2120; active = well fitted curve in the direction sought with a large enough effect in the signal ratio, with a control signal flat, not every such curve was filed as active; the % refers to the signal ratio)
# Summary of the method: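 Read-out: CCF4 FRET emission ratio 460nm/530nm (excitation 405nm), converted to %Activity, with AC50 fitted across a compound titration. ME-180 cells carried an HRE-driven beta-lactamase reporter; compound exposure 17 h, 37 degrees C.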
# [15] = qHTS assay for small molecule antagonists of retinoid X receptor alpha signaling (AID 588546; active = well fitted inhibition curve with a large enough effect in the signal ratio, with a control signal flat, not every such curve was filed as active; the % refers to the signal ratio;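 also: cells stimulated with 9-cis-retinoic acid as agonist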); conditions: HEK293T RXRa-UAS-bla, beta-lactamase ratio, antagonist mode; measured here: W530 green channel, cytotoxicity proxy
# Summary of the method: (§1)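 Beta-lactamase reporter inhibition, read as CCF4 fluorescence ratio (ex 405, em 460/530 nm) after 2 h at RT. HEK293T UAS-bla cells, 2500/well, were stimulated with 9-cis-RA at 500 or 100 nM final alongside test compound for 18 h at 37 C.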
# [16] = molecular target: Retinoic acid receptor RXR-alpha (Homo sapiens) (UniProt P19793); assay: as above; conditions: HEK293T RXRa-UAS-bla, beta-lactamase ratio, antagonist mode
# Summary of the method: as §1
# [17] = qHTS assay for environmental chemicals that activate the Aryl hydrocarbon Receptor (AhR) signaling pathway (AID 651777); conditions: 1A2-DRE human hepatoma cells, luciferase, 24 h; activation: stronger effect = higher value; also: nearly all actives have a fitted effect of over 15% in size
# Summary of the method: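 Stable CYP1A2 promoter/DRE-luciferase human hepatoma line treated 24 hr; One-Glo luminescence, 30 min RT.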
# [18] = molecular target: Peroxisome proliferator-activated receptor alpha (Homo sapiens) (UniProt Q07869); assay: qHTS assay for small molecule agonists of the peroxisome proliferator-activated receptor alpha (PPARalpha) signaling pathway (AID 651778); conditions: PathHunter PPARalpha complementation, chemiluminescence, 6 h; max response: stronger effect = higher value
# Summary of the method: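 Chemiluminescence from complemented enzyme reported PPARalpha activation in cells after 6 hr of compound treatment at 37 C. The detection reagent was incubated for 60 min at room temperature, and compounds were scored as agonists.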
# [19] = qHTS assay for cell viability of HEK293 cells (AID 743288); conditions: ATP luminescence (CellTiter-Glo), 18 h; max response: stronger effect = lower value; also: nearly all actives have a fitted effect of over 50% in size
# Summary of the method: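 Readout is luciferase-coupled ATP content (CellTiter-Glo luminescence, 30 min room temperature) as a measure of metabolically competent cells. Parental HEK293 cells were plated 5 h or more before compound addition, then treated 18 h at 37 C.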
# [20] = qHTS assay for cell viability of the p53RE-bla HCT-116 cell line (AID 743292); also: nearly all actives have a fitted effect of over 55% in size
# Summary of the method: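 Readout: CellTiter-Glo luminescence after 30 min RT. Treatment: compounds in DMSO, 16 h, 37 C. Cells: CellSensor p53RE-bla HCT-116, 4,000/well, preincubated 5 h.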
# Glutathione peroxidase 1 (Homo sapiens), sequence (P07203 whole entry, looked up): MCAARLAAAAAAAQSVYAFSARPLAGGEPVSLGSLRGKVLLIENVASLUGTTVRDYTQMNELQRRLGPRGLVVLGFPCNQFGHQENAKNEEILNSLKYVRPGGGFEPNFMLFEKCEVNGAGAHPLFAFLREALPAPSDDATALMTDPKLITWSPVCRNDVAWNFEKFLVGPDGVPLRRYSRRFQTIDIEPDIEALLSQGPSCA
# Phospholipid hydroperoxide glutathione peroxidase GPX4 (Homo sapiens), sequence (P36969 whole entry, looked up): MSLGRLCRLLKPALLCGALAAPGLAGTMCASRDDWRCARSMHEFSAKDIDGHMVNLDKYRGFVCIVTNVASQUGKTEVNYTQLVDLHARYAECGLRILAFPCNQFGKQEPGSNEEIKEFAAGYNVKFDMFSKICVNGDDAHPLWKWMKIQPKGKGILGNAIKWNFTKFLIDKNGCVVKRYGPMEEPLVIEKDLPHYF
# Peroxisome proliferator-activated receptor alpha (Homo sapiens), sequence (Q07869 whole entry, looked up): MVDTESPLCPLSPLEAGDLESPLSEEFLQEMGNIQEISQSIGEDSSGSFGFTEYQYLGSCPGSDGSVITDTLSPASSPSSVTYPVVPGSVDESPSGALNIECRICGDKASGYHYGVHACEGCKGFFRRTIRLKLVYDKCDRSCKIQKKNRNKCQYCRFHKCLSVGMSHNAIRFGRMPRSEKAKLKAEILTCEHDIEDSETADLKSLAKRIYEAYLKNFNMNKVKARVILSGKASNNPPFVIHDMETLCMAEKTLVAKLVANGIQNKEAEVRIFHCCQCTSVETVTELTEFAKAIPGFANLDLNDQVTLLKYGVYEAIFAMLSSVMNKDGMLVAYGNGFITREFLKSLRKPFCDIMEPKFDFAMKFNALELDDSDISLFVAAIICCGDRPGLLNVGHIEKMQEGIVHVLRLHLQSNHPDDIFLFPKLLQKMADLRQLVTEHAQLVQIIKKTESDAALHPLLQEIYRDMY
# Retinoic acid receptor RXR-alpha (Homo sapiens), sequence (P19793 whole entry, looked up): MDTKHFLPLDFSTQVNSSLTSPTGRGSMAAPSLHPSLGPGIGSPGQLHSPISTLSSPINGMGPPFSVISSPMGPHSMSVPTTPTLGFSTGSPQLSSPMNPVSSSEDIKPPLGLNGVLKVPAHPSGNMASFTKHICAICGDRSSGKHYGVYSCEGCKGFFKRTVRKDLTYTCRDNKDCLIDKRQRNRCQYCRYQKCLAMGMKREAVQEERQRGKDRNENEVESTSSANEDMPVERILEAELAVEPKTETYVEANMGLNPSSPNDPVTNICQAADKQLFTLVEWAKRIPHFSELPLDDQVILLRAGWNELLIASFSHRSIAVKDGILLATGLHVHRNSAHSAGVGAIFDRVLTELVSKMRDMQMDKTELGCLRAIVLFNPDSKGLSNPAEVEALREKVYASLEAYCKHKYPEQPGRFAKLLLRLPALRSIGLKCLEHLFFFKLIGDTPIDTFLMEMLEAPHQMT
structure (smiles),measurement,setting,value
CCC(=O)Oc1ccc2c(c1)CC[C@@H]1[C@H]2CC[C@]2(C)[C@@H](OC(=O)CC)CC[C@@H]12,Potency,[1],inactive
same,Potency,[2],inactive
CCCCC(CC)COC(=O)c1ccc(Nc2nc(Nc3ccc(C(=O)OCC(CC)CCCC)cc3)nc(Nc3ccc(C(=O)OCC(CC)CCCC)cc3)n2)cc1 (stereo unspecified),Potency,[1],inactive
same,Potency,[2],inactive
C[C@]12C=CC(=O)C=C1CC[C@@H]1[C@@H]2[C@@H](O)C[C@@]2(C)[C@H]1CC[C@]2(O)C(=O)COP(=O)(O)O,outcome,[1],inactive [at 9.52 µM]
same,outcome,[2],inactive [at 9.73 µM]
O=c1c2c(c1=O)N(CCP(=O)(O)O)CCCN2,Potency,[1],inactive
same,Potency,[2],inactive
C#C[C@]1(O)CC[C@H]2[C@@H]3CCC4=CC(=O)CCC4[C@H]3CC[C@@]21CC (stereo partly specified),Potency,[1],inactive
same,Potency,[2],inactive
CCC(=O)O[C@@H]1[C@@H](C)O[C@@H](O[C@H]2[C@H](N(C)C)[C@@H](O)[C@H](O[C@H]3[C@@H](CC=O)C[C@@H](C)[C@@H](OC(C)=O)/C=C/C=C/C[C@@H](C)OC(=O)C[C@@H](OC(=O)CC)[C@@H]3OC)O[C@@H]2C)C[C@]1(C)OC(C)=O,Potency,[1],inactive
same,Potency,[2],inactive
Cc1cc(C#N)cc(C)c1Oc1nc(Nc2ccc(C#N)cc2)nc(N)c1Br,Potency,[1],inactive
same,Potency,[2],inactive
CCC1OC(=O)[C@H](C)C(=O)[C@H](C)[C@@H](OC2O[C@H](C)C[C@H](N(C)C)[C@H]2O)[C@](C)(OC)C[C@@H](C)C(=O)[C@@H](C)[C@@H]2N(CCCCn3cnc(-c4cccnc4)c3)C(=O)O[C@]12C (stereo partly specified),Potency,[1],inactive
same,Potency,[2],inactive
CC1(C)S[C@@H]2[C@H](NC(=O)[C@H](NC(=O)N3CCNC3=O)c3ccccc3)C(=O)N2C1C(=O)O (stereo partly specified),Potency,[1],inactive
same,Potency,[2],inactive
CCCCCCCC(=O)N[C@H](CN1CCCC1)[C@H](O)c1ccc2c(c1)OCCO2,Potency,[1],inactive
same,Potency,[2],inactive
C/C(O)=C(\C#N)C(=O)Nc1ccc(C(F)(F)F)cc1,Potency,[1],inactive
same,Potency,[2],inactive
CCc1ccc(N(CC(C)C)S(=O)(=O)c2ccc(OCC3CCOCC3)c(CO)c2)cc1,Potency,[1],inactive
same,Potency,[2],inactive
O=C1CCc2ccccc2O1,"activity change, negative = cytotoxicity",[3],7.64% (inactive)
same,Potency,[4],inactive
same,"activity change, negative = cytotoxicity",[5],-10.3% (inactive)
same,"activity change, negative = cytotoxicity",[6],7.71% (inactive)
same,outcome,[7],inactive
same,outcome,[8],inactive
same,outcome,[9],inactive
same,outcome,[10],inactive
same,outcome,[11],inactive
same,outcome,[12],inactive
same,outcome,[13],inactive
same,outcome,[14],inactive
same,max response,[15],-3.35%
same,max response,[16],0.0036% (inactive)
same,activation,[17],0.95% (inactive)
same,max response,[18],0.979% (inactive)
same,max response,[19],-0.285% (inactive)
same,Potency,[20],inactive
same,Potency,[1],inactive
O=c1cc(-c2cccc(O)c2)oc2c(O)c(O)ccc12,Potency,[1],inactive
COc1cc([C@@H]2c3cc4c(cc3[C@@H](O[C@@H]3O[C@@H]5CO[C@@H](C)O[C@H]5[C@H](O)[C@H]3O)[C@H]3COC(=O)[C@H]23)OCO4)cc(OC)c1OP(=O)(O)O,Potency,[1],inactive
CC1CCC(C(C)C)C(OC(=O)c2ccccc2O)C1 (stereo unspecified),Potency,[1],inactive
CCNC(=O)[C@H]1CCCN1C(=O)[C@H](CCCN=C(N)N)NC(=O)[C@H](CC(C)C)NC(=O)[C@H](CC(C)C)NC(=O)[C@@H](Cc1ccc(O)cc1)NC(=O)[C@H](CO)NC(=O)[C@@H](Cc1c[nH]c2ccccc12)NC(=O)[C@H](Cc1cnc[nH]1)NC(=O)[C@@H]1CCC(=O)N1 ([pGlu]H[dW]S[dY]LLR[dP]-NHEt),Potency,[1],inactive
CO/N=C(/C(=O)N[C@@H]1C(=O)N2C(C(=O)OC(C)OC(C)=O)=C(COC(N)=O)CS[C@H]12)c1ccco1 (stereo partly specified),Potency,[1],20.2 µM (active)
CCC(=O)O[C@@H](OP(=O)(CCCCc1ccccc1)CC(=O)N1C[C@H](C2CCCCC2)C[C@H]1C(=O)O)C(C)C (stereo partly specified),"activity, negative = inhibition",[1],2.57% [at 9.52 µM] (inactive)
CC(=O)OCC1=C(C(=O)O)N2C(=O)[C@@H](NC(=O)CC#N)[C@H]2SC1,Potency,[2],inactive
CC(=O)O[C@@]12CO[C@@H]1C[C@H](O)[C@@]1(C)C(=O)[C@H](O)C3=C(C)[C@@H](OC(=O)C(O)[C@@H](NC(=O)OC(C)(C)C)c4ccccc4)C[C@@](O)([C@@H](OC(=O)c4ccccc4)[C@H]21)C3(C)C (stereo partly specified),Potency,[1],inactive
